MARV entry inh = qHTS for inhibitors of binding or entry into cells for Marburg Virus; Potency, µM (titrated, usually from 37.8 µM), without a hit: at the top dose activity change, negative = inhibition, actives largely listed as inhibitors; Marburg virus pseudotyped entry inhibition, cell reporter; 1.8% of 300,000 active; calls by dose curve; tested in HEK293 cells; note: potency is the fitted concentration of half-maximal effect; % is set by controls: 0 for no effect and ±100 for the full control effect
LASV entry inh = qHTS for Inhibitors of binding or entry into cells for Lassa Virus. Potency, µM (doses to about 37.9 µM), for the others: at the top dose activity change, negative = inhibition, hits mostly inhibitors. Lassa virus pseudotype entry inhibition, cell reporter. 1.2% of 300,000 active. AID 540256, 2011; calls by dose curve; tested in HEK293 cells; note: potency is the fitted concentration of half-maximal effect; % is set by controls: 0 for no effect and ±100 for the full control effect; nearly all actives have a fitted effect of over 50% in size
Pf growth 48h = Primary qHTS for delayed death inhibitors of the malarial parasite plastid, 48 hour incubation; P. falciparum luciferase growth in erythrocytes, 48 h; Potency, µM (titrated, usually from 28.7 µM), for the others: at the top dose activity change, negative = inhibition, actives largely listed as inhibitors; 5.9% of 310,000 active; AID 504832, 2011; note: potency is the fitted concentration of half-maximal effect; % is set by controls: 0 for no effect and ±100 for the full control effect
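Firefly luciferase activity from engineered P. falciparum reports growth; inhibitors lower the luminescent signal. Cultures contained 2% hematocrit erythrocytes at 0.1% final parasitemia.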
CHX counter = Cycloheximide Counterscreen for Small Molecule Inhibitors of Shiga Toxin; max response, %; 12% of 300,000 active; AID 2314, 2010; cell reporter, cycloheximide protein synthesis inhibition counterscreen; in the data active = max response mostly above about 13%, no sharp cut-off; inactive = mostly below about 14%; note: read at 38.3 µM for the half of the compounds with a filed dose; 0% is about no effect
Pf growth 96h = Primary qHTS for delayed death inhibitors of the malarial parasite plastid, 96 hour incubation. P. falciparum luciferase reporter growth, 96 h. Potency, µM (top dose mostly 28.7 µM), for the others: at the top dose activity change, negative = inhibition, usual class: inhibitors. 6.9% of 320,000 active; note: potency is the fitted concentration of half-maximal effect; % is set by controls: 0 for no effect and ±100 for the full control effect
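Erythrocytes infected with luciferase-expressing P. falciparum were dispensed at 2% hematocrit and 0.05% parasitemia (final), then incubated with compounds 96 hours at 37 C in 5% CO2. Luminescence after detection reagent addition reported growth.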
Shiga inhibitor = A qHTS for Small Molecule Inhibitors of Shiga Toxin | 9.2% of 290,000 active | inhibition, % at 38.7 µM | Vero cells, Shiga toxin protein synthesis inhibition reporter | AID 2315, 2010; in the data active = inhibition mostly above about 28%, no sharp cut-off; inactive = mostly below about 43%; note: 0% is about no effect
Starred values were filed as active, the others as inactive; ? = inconclusive; · = no result given; ! = not confirmed by another sample; [ ] = another dose, or the depositor's remark. Rows were chosen to be rich in hits. Some 19% of all compounds tested hit in one or more screens of this group. Unless noted, calls come from the whole dose curve; as a rule, active = well fitted inhibition curve with a large enough effect; inconclusive = small, poorly fitted or top-dose-only effect, or another doubt; inactive = no such curve, though single readings can be large or run the other way.

SMILES	MARV entry inh	LASV entry inh	Pf growth 48h	CHX counter	Pf growth 96h	Shiga inhibitor
CCOc1ccccc1-c1cc(C(=O)N/N=C/c2ccc(O)c(OC)c2)c2ccccc2n1	?	7.1µM*	?	8	-7%	17
CC1(C)C(CC2OCC(CN3CCCCC3)O2)[C@H]2CC[C@@H]1C2 (stereo partly drawn)	·	·	0%	-2	-2%	3
O=C(NC1CCN(CCc2c[nH]c3ccccc23)CC1)c1ccccc1	?	-6%[46.1 µM]	15µM*!	5	12µM*	-11
CCOc1cc2c3c(c1)C1(C(=O)N3C(C)(C)C=C2C)C(C#N)=C(N)Oc2cc(O)ccc21 (stereo not drawn)	0%	?	4.7µM*	-3	·	-23
COc1ccc(Nc2c(-c3ccco3)nc3cccc(C)n23)cc1	-37%[46.1 µM]	5%[46.1 µM]	0%	-6	2.6µM*	18
c1csc(-c2nc3ccccc3[nH]2)c1	-6%	-9%	196%	36*	·	65*
COc1ccc(CNc2nc3nc(C)cc(C)n3n2)cc1	0%	7%	44%	10	40%	34*
CCN(CC(=O)Nc1c(F)cccc1F)C(=O)c1ccc(N2CCCCC2)c([N+](=O)[O-])c1	?	7.1µM*	-8%	16	-38%	-14
Cc1ccc(NC(=O)CCNC(=O)c2ccc(Br)cc2)nc1	·	·	34%	18*	34%	56*
COc1ccc(CC(=O)N2CCCC(CNC(=O)c3ccccc3Cl)C2)cc1 (stereo not drawn)	·	·	23%	12	-30%	33*
COc1ccc(NC(=O)C/C(C)=N/NC(=O)c2cccs2)c([N+](=O)[O-])c1	4%[46.1 µM]	23%	18%	61*	?	120*
COc1ccccc1C1CCN(Cc2ccc3ccccc3c2)CC1	7.1µM*	7%	·	-4	?	1
O=C(CCc1ccc(S(=O)(=O)N2CCOCC2)cc1)N1CCN(Cc2ccc3c(c2)OCO3)CC1	19%	22%	·	-2	3.3µM*	-9
COc1cc(OC)c2c(-c3ccccc3)cc(=O)oc2c1C(CCN1CCCCC1)c1ccc(N(C)C)cc1 (stereo not drawn)	·	·	10µM*	-13	?	-19
Cc1ccc(N(C(=O)CNC(=O)c2ccco2)C(C(=O)NC2CCCCC2)c2ccncc2)c(C)c1 (stereo not drawn)	1%[46.1 µM]	-10%[46.1 µM]	12µM*	-10	-6%	6
COc1cccc(/C=C2\SC(=S)N(C(C)C(=O)NC3C=CS(=O)(=O)C3)C2=O)c1 (stereo not drawn)	·	·	30%	23	24%	12
CCCOc1ccc(Oc2nc(-c3ccncc3)nc3ccccc23)cc1	?	15%	1.3µM*	1	1µM*	-4
CCCOC1CCCN(C(=O)c2cc(COc3ccc(F)c(F)c3)on2)C1 (stereo not drawn)	3%	-12%	-1%	44*	?	109*
COc1ccc(/C(N)=N/OC(=O)/C=C/c2ccccc2)cc1	?	3%	?	19	-28%	30
CCOC(=O)C1(Cc2ccccc2)CCCN(C(=O)c2ccc(-n3ccnc3)cc2)C1 (stereo not drawn)	9%	0%	-29%	26*	?	42*
O=C(COc1ccc(C2SCCS2)cc1)NNC(=O)C(Cl)Cl	?	-2%	39%	22*	72%	48
COCCCn1c(=O)c2sccc2n(Cc2cccc(C)c2)c1=O	·	·	?	0	?	7
COc1ccc(C(=O)Nc2ccc(C(=O)Nc3cccc(C)c3)cc2)cc1	?	?	14%	-2	19%	-4
Cc1ccc(S(=O)(=O)N[C@H]2COC(=O)[C@@H](C)COC(=O)C/C=C\[C@H]2C)cc1	7%[14.2 µM]	·	·	·	·	·
Cc1onc(-c2c(Cl)cccc2Cl)c1-c1nnc(-c2ccc(Cl)cc2)o1	?	?	?	6	-48%	9
SMILES	MARV entry inh	LASV entry inh	Pf growth 48h	CHX counter	Pf growth 96h	Shiga inhibitor
Cc1cc(NC(=O)c2c([N+](=O)[O-])cnn2C)no1	?	-2%	40%	1	-3%	7
O=C1/C(=C/c2cccs2)SC(=S)N1c1ccccc1	?	?	10%	-3	30%	36
Fc1ccc(CNc2ncnc3cc(Cl)ccc23)cc1	·	·	?	3	?	-4
O=C(Nc1nnc(Cc2c[nH]c3ccccc23)s1)c1ccc(Cl)cc1Cl	7%	9%	10%	17*	-16%	35*
Cc1cccc(OCc2nc(-c3ccccn3)n[nH]2)c1	-3%	?	18%	16	19%	28
COc1ccccc1N1C(=O)S/C(=C\c2cc(C)n(C)c2C)C1=O	·	·	79%	29*	38%	56*
O=S(=O)(NCc1ccc2c(c1)OCO2)c1ccc(Cl)s1	3%	12%	28%	9	2%	-3
Clc1ccc2ccc3cccnc3c2n1	·	·	?	5	?	51
O=C(COC(=O)c1cnccn1)c1ccc2ccccc2c1	6%	6%	3%	6	·	12
COC(=O)c1sc2nc(C)nc(SCC(=O)C(C)(C)C)c2c1C	·	·	-4%	38*	?	52
CCC(=O)c1ccc(SC(=O)N(C)C)cc1O	·	·	50%	15*	113%	27
O=C(CC1C(=O)N(c2ccc(F)cc2)C(=O)N1Cc1ccccn1)Nc1ccccc1 (stereo not drawn)	20%	-18%	·	-2	-28%	5
COc1ccc(CNC(=O)CCC2N=C3c4ccccc4N=C(SCC(=O)NCCc4ccc(OC)c(OC)c4)N3C2=O)cc1 (stereo not drawn)	·	16%[46.1 µM]	·	·	·	·
CC(C)c1ccc(NC(=O)CN2CCN(c3ccccn3)CC2)cc1	·	·	10%	-5	23%	6
CCN1CC2=C(OC(N)=C(C#N)C2c2ccccc2)/C(=C\c2ccccc2)C1 (stereo not drawn)	?	?	10µM*	4	·	-8
CCOC(=O)CCNC(=O)N1CCCC(N(C)CCc2ccc(OC)c(OC)c2)C1 (stereo not drawn)	·	·	-5%	-2	?	-7
Cc1cccc(NC(=O)COC(=O)[C@@H]2CCCN2C(=O)c2cccs2)c1	4%	3%	·	·	·	·
CCOC(CCNC(=O)c1cn(CC(C)C)c(=O)c2c1c1ccccc1n2C)OCC	28%[46.1 µM]	-14%[46.1 µM]	-17%	-1	0.52µM*	13
COC(=O)c1ccc(CSCC(=O)Nc2cc(OC)cc(OC)c2)o1	-1%	0%	13%	-6	-11%	4
COc1ccc(/C=C/C(=O)NC(=S)N2CCSCC2)cc1	?	?	8%	37*	247%	49
O=C(c1cccc([N+](=O)[O-])c1)C12CN3CN(CN(C3)C1)C2	27%[46.1 µM]	?	?	6	57%	3
O=C(CNC(=O)c1ccccc1C(=O)O)c1ccccc1	7%	?	125%	49*	59%	62*
CC(CC(=O)NC1CCCCC1)S(=O)(=O)c1ccc2c(c1)NC(=O)CO2 (stereo not drawn)	·	·	8%	9	13µM*	-9
